Experimental data reported in the supplement of paper PMC11001985.

Each target was assayed with C#CCNC(=O)CCSSCCC(=O)NCCc1ccc(C=O)c(C=O)c1 (assay: lysine labeling ratio R10:1 (500 µM / 50 µM probe), SILAC-ABPP in living cells; higher = lower intrinsic lysine reactivity toward the probe, active = 2 or less). Conditions: HeLa; probe concentrations 500 vs 50 µM.
Procedure, shortened: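 An alkyne-tagged lysine probe with a disulfide linker labelled living HeLa cells in PBS at room temperature at either 50 µM or 500 µM, using SILAC light and heavy cells in forward and reverse label swaps. Lysates were mixed, clicked to biotin-azide, trypsin-digested, enriched on neutravidin, DTT-released, alkylated and measured by LC-MS/MS on a TIMS-TOF Pro. Each lysine's R is the filtered median high-probe/low-probe MS1 peptide ratio, combined as the median over forward and reverse replicates, with 20 as the upper limit.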

Chain of UniProt P01130 (P01130 whole entry): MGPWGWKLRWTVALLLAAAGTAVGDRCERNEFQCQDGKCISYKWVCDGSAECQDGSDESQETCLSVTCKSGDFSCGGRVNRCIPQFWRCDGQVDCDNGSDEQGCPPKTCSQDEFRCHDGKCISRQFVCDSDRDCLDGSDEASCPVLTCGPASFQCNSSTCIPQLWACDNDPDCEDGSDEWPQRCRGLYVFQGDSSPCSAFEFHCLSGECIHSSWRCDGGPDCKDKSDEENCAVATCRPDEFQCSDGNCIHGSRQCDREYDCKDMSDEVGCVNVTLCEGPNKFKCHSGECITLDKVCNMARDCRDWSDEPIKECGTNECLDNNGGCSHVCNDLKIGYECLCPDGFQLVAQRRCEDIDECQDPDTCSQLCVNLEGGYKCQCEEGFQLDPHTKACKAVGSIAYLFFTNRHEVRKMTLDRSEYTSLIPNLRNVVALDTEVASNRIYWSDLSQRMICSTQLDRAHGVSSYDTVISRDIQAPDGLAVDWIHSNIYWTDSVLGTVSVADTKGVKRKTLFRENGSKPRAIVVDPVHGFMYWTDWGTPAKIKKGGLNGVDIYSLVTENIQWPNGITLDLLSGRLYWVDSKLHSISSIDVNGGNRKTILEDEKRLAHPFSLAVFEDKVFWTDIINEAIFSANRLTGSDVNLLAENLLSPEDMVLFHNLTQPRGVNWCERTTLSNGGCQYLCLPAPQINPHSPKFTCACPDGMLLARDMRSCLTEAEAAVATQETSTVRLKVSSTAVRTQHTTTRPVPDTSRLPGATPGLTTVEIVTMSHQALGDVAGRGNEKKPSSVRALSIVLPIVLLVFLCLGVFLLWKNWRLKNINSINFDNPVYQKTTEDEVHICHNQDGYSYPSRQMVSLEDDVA
Chain of UniProt Q9Y639 (Q9Y639 whole entry): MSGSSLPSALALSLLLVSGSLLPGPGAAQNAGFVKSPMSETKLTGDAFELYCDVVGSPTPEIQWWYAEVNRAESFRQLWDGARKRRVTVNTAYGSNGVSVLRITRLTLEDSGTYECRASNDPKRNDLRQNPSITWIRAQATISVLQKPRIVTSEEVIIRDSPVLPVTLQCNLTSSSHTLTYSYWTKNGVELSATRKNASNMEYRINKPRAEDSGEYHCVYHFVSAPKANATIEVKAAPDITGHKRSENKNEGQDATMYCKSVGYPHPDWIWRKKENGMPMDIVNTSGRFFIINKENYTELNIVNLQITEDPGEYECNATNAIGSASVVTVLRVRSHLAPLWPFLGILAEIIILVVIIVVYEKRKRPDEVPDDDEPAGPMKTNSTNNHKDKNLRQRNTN
Chain of UniProt O75369 (O75369 whole entry): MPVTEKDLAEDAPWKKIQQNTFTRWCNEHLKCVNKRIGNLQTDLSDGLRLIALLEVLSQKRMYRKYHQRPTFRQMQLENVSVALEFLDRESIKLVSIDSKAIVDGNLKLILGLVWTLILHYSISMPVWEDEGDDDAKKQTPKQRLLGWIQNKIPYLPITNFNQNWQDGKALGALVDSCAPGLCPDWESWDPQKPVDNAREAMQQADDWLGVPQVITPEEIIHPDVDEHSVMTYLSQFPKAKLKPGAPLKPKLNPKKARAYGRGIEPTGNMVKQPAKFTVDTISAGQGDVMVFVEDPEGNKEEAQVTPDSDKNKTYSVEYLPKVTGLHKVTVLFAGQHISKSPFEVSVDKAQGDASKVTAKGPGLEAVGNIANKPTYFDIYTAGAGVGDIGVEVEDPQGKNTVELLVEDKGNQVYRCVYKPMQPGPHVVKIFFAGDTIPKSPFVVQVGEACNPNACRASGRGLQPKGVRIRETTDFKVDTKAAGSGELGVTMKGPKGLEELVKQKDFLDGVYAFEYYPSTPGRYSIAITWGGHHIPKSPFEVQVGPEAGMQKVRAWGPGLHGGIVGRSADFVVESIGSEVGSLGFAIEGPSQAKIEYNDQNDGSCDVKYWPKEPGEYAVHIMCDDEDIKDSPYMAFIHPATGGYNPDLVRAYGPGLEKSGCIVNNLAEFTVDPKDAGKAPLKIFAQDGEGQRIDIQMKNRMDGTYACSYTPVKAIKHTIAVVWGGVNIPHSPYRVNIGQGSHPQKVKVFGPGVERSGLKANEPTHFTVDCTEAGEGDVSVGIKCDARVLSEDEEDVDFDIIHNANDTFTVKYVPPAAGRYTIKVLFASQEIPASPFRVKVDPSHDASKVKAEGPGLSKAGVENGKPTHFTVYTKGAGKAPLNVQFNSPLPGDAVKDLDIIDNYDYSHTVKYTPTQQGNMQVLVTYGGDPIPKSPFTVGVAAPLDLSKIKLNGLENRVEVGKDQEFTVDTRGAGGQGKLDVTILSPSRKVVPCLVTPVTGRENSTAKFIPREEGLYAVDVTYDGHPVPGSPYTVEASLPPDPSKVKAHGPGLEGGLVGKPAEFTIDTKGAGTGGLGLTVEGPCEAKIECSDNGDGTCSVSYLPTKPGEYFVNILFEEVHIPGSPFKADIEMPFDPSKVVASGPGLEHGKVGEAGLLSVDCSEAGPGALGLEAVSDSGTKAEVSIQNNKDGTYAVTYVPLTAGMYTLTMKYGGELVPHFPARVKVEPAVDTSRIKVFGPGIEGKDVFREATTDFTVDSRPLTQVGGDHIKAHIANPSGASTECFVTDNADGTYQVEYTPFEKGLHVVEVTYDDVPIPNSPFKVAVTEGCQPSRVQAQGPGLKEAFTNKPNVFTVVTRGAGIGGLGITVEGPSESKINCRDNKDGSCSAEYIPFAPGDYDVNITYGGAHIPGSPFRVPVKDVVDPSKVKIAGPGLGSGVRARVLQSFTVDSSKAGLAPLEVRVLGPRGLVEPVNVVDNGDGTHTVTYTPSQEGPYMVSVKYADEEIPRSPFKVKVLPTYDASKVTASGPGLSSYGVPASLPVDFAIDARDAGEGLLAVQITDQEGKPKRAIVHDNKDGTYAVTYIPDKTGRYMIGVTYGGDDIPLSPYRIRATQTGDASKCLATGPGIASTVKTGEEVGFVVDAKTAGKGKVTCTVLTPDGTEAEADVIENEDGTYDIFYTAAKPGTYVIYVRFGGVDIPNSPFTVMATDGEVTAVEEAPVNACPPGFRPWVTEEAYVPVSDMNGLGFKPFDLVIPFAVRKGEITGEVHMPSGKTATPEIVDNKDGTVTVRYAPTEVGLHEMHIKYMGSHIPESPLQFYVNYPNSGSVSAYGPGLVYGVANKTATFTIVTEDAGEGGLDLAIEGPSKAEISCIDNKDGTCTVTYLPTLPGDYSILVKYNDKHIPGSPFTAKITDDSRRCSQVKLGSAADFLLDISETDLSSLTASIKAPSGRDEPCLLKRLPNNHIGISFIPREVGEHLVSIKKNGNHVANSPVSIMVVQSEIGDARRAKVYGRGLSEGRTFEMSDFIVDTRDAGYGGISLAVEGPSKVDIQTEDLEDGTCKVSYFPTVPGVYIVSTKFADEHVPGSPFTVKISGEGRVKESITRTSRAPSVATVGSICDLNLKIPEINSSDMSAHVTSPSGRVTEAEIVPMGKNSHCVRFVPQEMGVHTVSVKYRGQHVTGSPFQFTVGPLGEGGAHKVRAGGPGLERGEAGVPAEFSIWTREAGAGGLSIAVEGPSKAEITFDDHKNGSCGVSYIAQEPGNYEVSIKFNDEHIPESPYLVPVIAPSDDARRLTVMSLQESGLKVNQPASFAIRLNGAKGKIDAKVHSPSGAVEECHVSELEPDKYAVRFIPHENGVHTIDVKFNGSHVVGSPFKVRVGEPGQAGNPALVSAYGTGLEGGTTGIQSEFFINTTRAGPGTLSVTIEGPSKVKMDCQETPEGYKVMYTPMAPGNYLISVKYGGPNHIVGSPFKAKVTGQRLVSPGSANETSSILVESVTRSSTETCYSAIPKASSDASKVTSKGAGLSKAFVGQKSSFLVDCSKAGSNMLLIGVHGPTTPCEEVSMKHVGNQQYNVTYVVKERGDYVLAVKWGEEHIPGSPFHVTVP
Chain of UniProt P04083 (P04083 whole entry): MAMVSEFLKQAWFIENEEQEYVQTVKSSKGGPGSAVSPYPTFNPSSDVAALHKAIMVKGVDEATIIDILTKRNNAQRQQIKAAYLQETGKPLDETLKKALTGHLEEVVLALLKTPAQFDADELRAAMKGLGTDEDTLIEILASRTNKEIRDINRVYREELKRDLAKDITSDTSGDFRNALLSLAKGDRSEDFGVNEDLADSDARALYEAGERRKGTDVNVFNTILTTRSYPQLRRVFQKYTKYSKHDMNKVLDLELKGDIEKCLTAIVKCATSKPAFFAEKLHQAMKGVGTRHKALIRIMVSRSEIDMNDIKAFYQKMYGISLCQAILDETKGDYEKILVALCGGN
Chain of UniProt Q9P2B2 (Q9P2B2 whole entry): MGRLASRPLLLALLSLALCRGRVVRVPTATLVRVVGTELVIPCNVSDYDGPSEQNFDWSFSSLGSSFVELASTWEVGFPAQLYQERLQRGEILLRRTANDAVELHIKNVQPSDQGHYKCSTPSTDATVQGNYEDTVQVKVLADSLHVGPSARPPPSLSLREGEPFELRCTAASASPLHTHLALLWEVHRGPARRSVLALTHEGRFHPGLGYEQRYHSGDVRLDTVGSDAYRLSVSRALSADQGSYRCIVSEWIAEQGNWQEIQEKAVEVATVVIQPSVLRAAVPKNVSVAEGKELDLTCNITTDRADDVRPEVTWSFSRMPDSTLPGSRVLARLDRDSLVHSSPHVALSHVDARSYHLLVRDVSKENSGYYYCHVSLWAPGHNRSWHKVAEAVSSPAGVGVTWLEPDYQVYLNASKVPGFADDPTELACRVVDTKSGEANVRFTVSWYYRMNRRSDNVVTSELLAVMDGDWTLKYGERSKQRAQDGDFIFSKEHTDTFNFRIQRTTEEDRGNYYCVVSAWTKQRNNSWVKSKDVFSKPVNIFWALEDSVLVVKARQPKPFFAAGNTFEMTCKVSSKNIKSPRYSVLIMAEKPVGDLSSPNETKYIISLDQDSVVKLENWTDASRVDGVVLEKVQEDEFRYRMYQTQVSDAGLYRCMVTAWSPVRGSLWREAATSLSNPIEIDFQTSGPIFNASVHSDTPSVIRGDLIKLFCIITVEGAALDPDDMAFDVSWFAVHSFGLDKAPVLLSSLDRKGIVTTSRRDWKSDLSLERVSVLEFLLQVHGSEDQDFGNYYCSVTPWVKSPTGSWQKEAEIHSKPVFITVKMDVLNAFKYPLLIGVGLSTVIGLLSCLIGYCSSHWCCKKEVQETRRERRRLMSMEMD

Row | Target | lysine labeling ratio R10:1
1 | HSPA5 (lysine site: K382) (UniProt P11021) | 1.18 (active)
2 | DYNC1H1 (lysine site: K4406) (UniProt Q14204) | 3.65 (inactive)
3 | FLNB (lysine site: K409) (UniProt O75369) | 2.05 (inactive)
4 | PTBP1 (lysine site: K271) (UniProt P26599) | 2.72 (inactive)
5 | MSLN (lysine site: K559) (UniProt Q13421) | 2.61 (inactive)
6 | CD151 (lysine site: K132) (UniProt P48509) | 2.31 (inactive)
7 | LDLR (lysine site: K518) (UniProt P01130) | 1.72 (active)
8 | UniProt P62244 (lysine site: K32) | 4.35 (inactive)
9 | FLNA (lysine site: K338) (UniProt P21333) | 3.9 (inactive)
10 | ROBO1 (lysine site: K232) (UniProt Q9Y6N7) | 5.29 (inactive)
11 | EGFR (lysine site: K328) (UniProt P00533) | 3.46 (inactive)
12 | PTGFRN (lysine site: K632) (UniProt Q9P2B2) | 11.6 (inactive)
13 | ANXA1 (lysine site: K166) (UniProt P04083) | 1.32 (active)
14 | UniProt P26639 (lysine site: K319) | 2.46 (inactive)
15 | CLTC (lysine site: K1612) (UniProt Q00610) | 4.67 (inactive)
16 | NPTN (lysine site: K244) (UniProt Q9Y639) | 8.84 (inactive)
17 | CCT2 (lysine site: K230) (UniProt P78371) | 3.3 (inactive)
